Assay results from PubChem BioAssay AID720522 (National Center for Advancing Translational Sciences (NCATS), 2013).
Out of some 1,400 compounds screened, about 60 (4%) were called active. Not shown: some 7% with an inconclusive outcome. The call rests on the fitted dose curve; in most records, active means well fitted inhibition curve with a large enough effect; inconclusive means small, poorly fitted or top-dose-only effect; inactive means flat fitted curve, though single readings scatter. Only a sample is shown. Where a call stands in place of a potency, no number is given.

These molecules were tested against Luciferin 4-monooxygenase (Photinus pyralis) (UniProt P08659) (assay: Nrf2 qHTS screen for inhibitors: Purified Fluc Biochemical Counterscreen for Hit Validation). Settings: purified firefly luciferase, luminescence inhibition; series mostly up to 57.5 µM.
Luciferin 4-monooxygenase (Photinus pyralis), sequence (P08659 whole entry, looked up): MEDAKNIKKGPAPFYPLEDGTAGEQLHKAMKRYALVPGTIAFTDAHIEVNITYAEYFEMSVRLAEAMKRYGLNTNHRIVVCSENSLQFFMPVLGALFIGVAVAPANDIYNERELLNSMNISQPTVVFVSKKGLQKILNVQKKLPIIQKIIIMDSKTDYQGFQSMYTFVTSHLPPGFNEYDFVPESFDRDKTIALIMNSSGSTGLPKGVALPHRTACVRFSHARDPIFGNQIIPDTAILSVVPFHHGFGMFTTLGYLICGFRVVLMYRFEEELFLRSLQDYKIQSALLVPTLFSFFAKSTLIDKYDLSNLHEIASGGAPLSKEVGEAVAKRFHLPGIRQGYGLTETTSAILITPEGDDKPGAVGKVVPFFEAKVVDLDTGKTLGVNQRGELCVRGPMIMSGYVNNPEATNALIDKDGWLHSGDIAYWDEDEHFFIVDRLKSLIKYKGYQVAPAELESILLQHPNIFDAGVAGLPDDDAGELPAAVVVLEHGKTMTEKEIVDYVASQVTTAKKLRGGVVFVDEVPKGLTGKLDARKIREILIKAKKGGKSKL
Excerpt: Nrf2 is a transcription factor that maintains cellular redox homoestasis and protects cells from xenobiotics. Nrf2 binds to the antioxidant response element (ARE) to induce gene expression of a broad spectrum of genes that encode for antioxidants. […] Finding a small molecule that act as an inhibitor of Nrf2 function would represent a novel therapeutic target that could lead to improvement in survival of patients undergoing chemo- and/or radio- therapy.
A biochemical assay in 1536 well format was developed and utilized to remove compounds that inhibit the luciferase reporter (Fluc) rather than the Nrf2 enzyme. Inhibition of this assay = false positive inhibition of Nrf2.
NIH Chemical Genomics Center [NCGC]
NIH Molecular Libraries Probe Centers Network [MLPCN]
Assay Submitter (PI): Shyam Biswal, Johns Hopkins University
[1] Shibata T., et al., Genetic alteration of Keap1 confers constitutive Nrf2 activation and resistance to chemotherapy in gallbladder cancer. Gastroenterology, 2008.
[2] Sjoblom T., et al., The consensus coding sequences of human breast and colorectal cancers. Science, 2006.
Three microliter of substrate solution containing 50mM Tris acetate, 13.3 mM Mg-acetate, 0.01mM ATP, 0.01% Tween, 0.05% BSA and 0.01mM D-Luciferin (Sigma, #L9504) was dispensed into 1536 well white solid bottom assay plate (Greiner Bio, #789173-F). Twenty-three nanoliter of compounds dissolved in DMSO at different concentrations was added to the plate using a Kalypsys 1536-pin tool. Then 1 uL of firefly luciferase reagent containing 50mM Tris-acetate and 0.04uM P. pyralis luciferase (Sigma, #L9506) was added. The final DMSO concentration was maintained at 0.56%. Luminescence signal was acquired using the PerkinElmer Viewlux plate reader after incubation at room temperature for 10 minutes.
Further: nearly all actives have a fitted effect of over 65% in size.
Potency means the concentration at half of the fitted maximal effect.

SMILES	Potency
CCOc1ccc(S(=O)(=O)N2CCCCC2)cc1NC(=O)CN1CCCC1c1cccs1 (stereo not given)	inactive
N#CC(C#N)=CN=c1ccn(Cc2ccc(Cl)cc2Cl)cc1	inactive
CC[C@H]1CN2CCc3cc(OC)c(OC)cc3[C@@H]2C[C@@H]1C[C@H]1NCCc2cc(OC)c(OC)cc21	inactive
CC(=NNC(=S)N1CCCCCC1)c1ccccn1	12 µM (active)
Cc1ccc(S(=O)(=O)N2C[C@@H]3CCCC[C@@H]3[C@@H](C)[C@H]2c2cn(Cc3ccccc3)c3ccc(F)cc23)cc1	inactive
CC1CCN(S(=O)(=O)c2ccc(NC(=O)C3CC(=O)N(c4ccccc4)C3)cc2)CC1 (stereo not given)	inactive
O=C(CCC(=O)N1CCN(S(=O)(=O)c2ccc(Cl)cc2)CC1)NCc1cccc(C(F)(F)F)c1	inactive
CC(=O)Nc1ccc(Nc2c3ccccc3nc3ccccc23)cc1	inactive
Cc1nc(N2CCOCC2)c2c(C)c(C(=O)Nc3ccc(C(F)(F)F)cc3)sc2n1	inactive
Cc1cc(C)cc(NS(=O)(=O)c2ccc(Oc3ncc(C(F)(F)F)cc3Cl)cc2)c1	inactive
CN(C)c1ccc(/C=C/c2sc3ccccc3[n+]2CCCCBr)cc1	inactive
CC(=O)N1c2ccc(S(=O)(=O)N3CCCC(C(=O)Nc4cccc(Cl)c4)C3)cc2CC1C (stereo not given)	inactive
COc1cccc(-c2nc(CS(=O)(=O)CC(=O)N3CCN(c4cc(C)ccc4C)CC3)c(C)o2)c1	inactive
CC(=O)N1CCCc2cc(S(=O)(=O)N3CCCC(C(=O)N4CCN(c5cccc(Cl)c5)CC4)C3)ccc21 (stereo not given)	inactive
CN(Cc1cccnc1)C(=O)c1cc(COc2ccc3ncccc3c2)on1	inactive
COc1ccc(CCNc2cc(N3CCN(C(=O)c4ccccc4OC)CC3)ccc2[N+](=O)[O-])cc1OC	inactive
C=CCC1(CC=C)CCCN1C(=O)c1cc(COc2ccc(-n3cncn3)cc2)on1	inactive
Cc1csc[n+]1CCC1CCCCC1	inactive
O=C(Nc1ccncc1)c1c(F)cccc1F	inactive
O=C(Nc1ccc(Br)cn1)C1CCN(S(=O)(=O)c2cccs2)CC1	inactive

SMILES	Potency
CNC(=O)c1cccc2nc3ccccc3nc12	inactive
Cc1ccc(S(=O)(=O)N2CCN(c3ncnc4ccccc34)CC2)cc1	inactive
CC(C)Cn1c(N)c(C(=O)COC(=O)CN2C(=O)C3CC=CCC3C2=O)c(=O)n(C)c1=O (stereo not given)	inactive
COCCn1c(SCC(=O)Nc2ccccc2F)nc2c(c1=O)SCC2	inactive
CC1(C)CC(N2CCN(C(c3ccccc3)c3ccccc3)CC2)=CC(=[N+]2CCCCC2)C1	inactive
COc1ccc(N2CCN(C(=O)CSCc3nc(-c4ccccc4Cl)oc3C)CC2)cc1	inactive
CCCN(c1ccc(C(C)C)cc1)S(=O)(=O)c1c(C)[nH]c(=O)[nH]c1=O	inactive
CC1CCCN(S(=O)(=O)c2ccc(C(=O)Nc3nnc(-c4ccncc4)o3)cc2)C1 (stereo not given)	inactive
O=C(CN1C(=O)c2ccccc2S1(=O)=O)N1CCc2ccccc21	4.26 µM (active)
CCOC(=O)c1cnc(-n2nc(C)cc2C)nc1NNc1cc(C)nc(-c2ccccc2)n1	inactive
C[n+]1ccc(/C=C/c2c[nH]c3ccccc23)cc1	inactive
COc1ccc(CCNC(=O)c2ccc(CS(=O)(=O)c3ccc(Br)cc3)o2)cc1OC	inactive
Cc1cc(C(=O)NC2CCCc3c2cnn3-c2cccc(C)c2C)c(C)o1 (stereo not given)	inactive
Cc1c(Cl)cccc1NC(=O)Cn1cc(C(=O)c2cccs2)c2ccccc21	inactive
O=C(CSc1nnc2c(n1)[nH]c1ccccc12)NC1CCCCC1	inactive
COc1ccc(OC)c(Cc2cnc3nc(N)nc(N)c3c2C)c1	inactive
CCCOc1ccc(C(=O)Nc2ccc3oc(-c4cccc(Cl)c4Cl)nc3c2)cc1	inactive
CC1(C)O[C@@H]2CC3C4C[C@H](F)C5=CC(=O)C=CC5(C)C4C(O)CC3(C)[C@]2(C(=O)CO)O1 (stereo not given in full)	inactive
CCCCCCCCn1c2c(c(=N)c3c1CCC3)CCCC2	inactive
CC(=O)N1c2ccc(S(=O)(=O)N3CCCC(C(=O)NCc4ccc(Cl)cc4)C3)cc2CC1C (stereo not given)	inactive

SMILES	Potency
CCCOc1ccc(Cc2c(Cl)nc(SC)nc2NC)cc1	inactive
COc1cccc(-c2nnc(NC(=O)c3ccc(S(=O)(=O)N(CC(C)C)CC(C)C)cc3)o2)c1	inactive
COc1ccc(C(=O)C[n+]2ccc(N)c(C)c2C)cc1	inactive
CCCCNc1nc2c(c(=O)n(C)c(=O)n2C)n1Cc1cccc(OC)c1	inactive
O=c1[nH]c(SCc2cccc(F)c2)nc2ccccc12	inactive
O=C(CC(O)(C(F)(F)F)C(F)(F)F)Nc1ccc(Cl)c(Cl)c1	inactive
Cc1ccc(NC(=O)C2CC(=O)N(c3ccc4c(c3)OCCO4)C2)cc1S(=O)(=O)N1CCCCCC1 (stereo not given)	inactive
Cc1oc2c(F)c(F)c(F)c(F)c2c1S(=O)(=O)Nc1cccc(C(F)(F)F)c1	inactive
Cc1ccc(NS(=O)(=O)c2cccs2)cc1S(=O)(=O)N1CCCCCC1	inactive
OCCCNc1nccc(-c2cc(Nc3cccc(Cl)c3)ncn2)n1	inactive
COc1ccc(CC(=O)Nc2nc(-c3ccc(F)c(F)c3)cs2)cc1OC	inactive
CCC(C)N1C(=O)S/C(=C/c2ccc(Sc3nc4ccccc4[nH]3)o2)C1=O (stereo not given)	inactive
Cc1cc(C)c(-c2csc(NC(=O)CCCc3nc4ccccc4c(=O)[nH]3)n2)c(C)c1	inactive
Cc1cccc(N2CCN(C(=O)CCS(=O)(=O)c3ccc4c(c3)NC(=O)C(C)S4)CC2)c1C (stereo not given)	inactive
Cn1nccc1C(=O)NC1CCCc2c1cnn2-c1ccc(F)cc1F (stereo not given)	inactive
CC(=O)OC(C)C[N+](C)(C)C (stereo not given)	inactive
O=C(OCCOc1ccccc1Cl)c1cc(S(=O)(=O)N2CCCCC2)ccc1N1CCOCC1	inactive
O/N=C(\C[n+]1ccccc1)c1ccc(Br)cc1	inactive
CCNS(=O)(=O)c1ccc(CCC(=O)N2CCN(c3cc(Cl)ccc3C)CC2)cc1	inactive
O=C1C=C(c2ccnc3cc(Cl)ccc23)C[C@@H](c2ccc3c(c2)OCO3)C1	inactive
